This is an account of results in ChEMBL document CHEMBL3988442, “University of Dundee, Small-Polar-MMV Screening Library” (2021).

Holding throughout (design): scale not given: direction of the effect not stated beside the values
Assay [1] has as its target Protein translocase subunit SecA (Escherichia coli (strain K12)) (UniProt P10408). The experiment in a line: Assay to Identify E. coli SecA ATPase Inhibitors. Format: functional. The settings on record: 30 µM.
In assay [2] the target is T1, Ubiquitin-activating enzyme e1, putative (Leishmania donovani (strain BPK282A1)) (UniProt E9BSI1).
T1 sequence (whole entry): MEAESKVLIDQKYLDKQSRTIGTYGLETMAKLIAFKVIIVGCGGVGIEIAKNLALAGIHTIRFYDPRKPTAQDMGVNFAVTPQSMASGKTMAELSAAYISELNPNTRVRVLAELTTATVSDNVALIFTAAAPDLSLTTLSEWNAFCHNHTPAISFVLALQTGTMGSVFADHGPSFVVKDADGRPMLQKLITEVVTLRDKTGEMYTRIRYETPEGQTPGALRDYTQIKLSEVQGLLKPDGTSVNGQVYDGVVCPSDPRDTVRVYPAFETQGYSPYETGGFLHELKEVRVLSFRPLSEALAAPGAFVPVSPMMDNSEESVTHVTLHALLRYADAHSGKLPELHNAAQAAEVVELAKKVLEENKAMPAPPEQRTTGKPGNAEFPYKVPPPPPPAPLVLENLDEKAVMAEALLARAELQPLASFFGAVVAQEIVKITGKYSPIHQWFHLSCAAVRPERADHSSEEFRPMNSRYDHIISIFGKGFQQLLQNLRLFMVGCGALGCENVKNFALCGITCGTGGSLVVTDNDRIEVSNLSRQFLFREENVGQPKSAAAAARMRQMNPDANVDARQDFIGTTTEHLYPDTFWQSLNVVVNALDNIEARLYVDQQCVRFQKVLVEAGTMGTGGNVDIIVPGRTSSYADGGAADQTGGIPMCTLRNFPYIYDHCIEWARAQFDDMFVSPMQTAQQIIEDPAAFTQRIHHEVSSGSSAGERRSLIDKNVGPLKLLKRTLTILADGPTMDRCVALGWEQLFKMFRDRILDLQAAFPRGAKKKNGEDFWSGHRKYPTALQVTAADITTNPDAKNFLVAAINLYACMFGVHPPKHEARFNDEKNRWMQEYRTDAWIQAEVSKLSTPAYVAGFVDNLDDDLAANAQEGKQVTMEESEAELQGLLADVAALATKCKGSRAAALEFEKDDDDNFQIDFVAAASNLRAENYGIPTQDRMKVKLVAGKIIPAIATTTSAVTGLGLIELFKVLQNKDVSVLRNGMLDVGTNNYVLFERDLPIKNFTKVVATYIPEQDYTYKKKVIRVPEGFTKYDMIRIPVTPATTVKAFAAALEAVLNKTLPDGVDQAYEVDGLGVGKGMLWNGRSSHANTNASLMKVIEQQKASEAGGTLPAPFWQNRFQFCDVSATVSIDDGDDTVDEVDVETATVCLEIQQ
Briefly: Leishmania donovani Ubiquitin Activating Enzyme (LdE1). In kind it is functional. The settings on record: 30 µM.

The target of assay [3] is AMP-activated protein kinase, AMPK (Homo sapiens) (UniProt P54646+O43741+P54619+Q9UGJ0+Q9Y478+Q13131+Q9UGI9). The experiment in a line: AMP-dependent Kinase enzyme assay. An in vitro enzyme assay that detects ADP turnover that is directly proportional to AMPK activity. This uses naive AMPK that is activated during the assay with MK-8722. The following applies: 30 µM. Format: functional.

Assay [4] addresses Sialic acid-binding Ig-like lectin 9 (Homo sapiens) (UniProt Q9Y336). The experiment in a line: Hs-Siglec9 ALPHAscreen SOP 20170721. The following applies: 10 µM. On the technique in general: Alpha assays give light when donor and acceptor beads are brought close together.
The next assay deals with Trypanosoma cruzi. Briefly: Trypanosoma cruzi phosphomannomutase and mannose-1-phosphate guanylyltransferase assay. The settings on record: 10 µM. Format: functional.
For assay [5], the target named is T2, Arginase-2, mitochondrial (Homo sapiens) (UniProt P78540).
T2 sequence (whole entry): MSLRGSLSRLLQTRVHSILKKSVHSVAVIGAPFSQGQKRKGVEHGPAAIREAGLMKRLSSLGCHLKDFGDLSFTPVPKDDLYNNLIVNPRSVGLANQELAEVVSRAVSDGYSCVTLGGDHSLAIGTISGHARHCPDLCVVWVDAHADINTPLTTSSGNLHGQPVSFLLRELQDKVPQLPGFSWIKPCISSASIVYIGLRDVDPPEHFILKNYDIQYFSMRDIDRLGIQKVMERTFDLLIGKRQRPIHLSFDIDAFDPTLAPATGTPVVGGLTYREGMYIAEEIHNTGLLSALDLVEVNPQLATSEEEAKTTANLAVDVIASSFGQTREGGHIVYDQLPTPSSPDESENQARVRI
Briefly: in vitro enzyme assay to detect the production of urea directly proportional to the activity of Arginase II. Further: in the data most compounds retested in dose-response had high values. Format: functional. The settings on record: 33.3 µM.

Assay [6] deals with T3, Proteasome subunit beta (Trypanosoma cruzi) (UniProt O96673).
T3 sequence (whole entry): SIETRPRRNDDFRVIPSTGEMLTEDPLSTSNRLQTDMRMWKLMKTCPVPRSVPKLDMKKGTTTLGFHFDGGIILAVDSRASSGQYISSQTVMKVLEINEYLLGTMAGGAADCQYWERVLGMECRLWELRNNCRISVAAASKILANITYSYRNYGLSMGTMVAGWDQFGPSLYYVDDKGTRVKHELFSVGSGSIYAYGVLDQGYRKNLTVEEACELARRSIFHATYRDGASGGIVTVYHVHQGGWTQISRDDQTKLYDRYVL
Briefly: Trypanosoma cruzi proteasome chymotrypsin-like activity (TcProtChymo) assay. Further: in the data most compounds retested in dose-response had high values. Format: functional. The settings on record: 9.37 µM.

The species named for another assay is Homo sapiens. Briefly: To identify inhibition of the IFN signalling (Jak-Stat) pathway via expression of an eGFP reporter gene under the control of an IFN-stimulated response element (ISRE) containing MxA promoter. The settings on record: 30 µM. In kind it is functional.
Assay [7] deals with T4, Tyrosyl-tRNA synthetase, putative (Trypanosoma cruzi (strain CL Brener)) (UniProt Q4DSP6).
T4 sequence (whole entry): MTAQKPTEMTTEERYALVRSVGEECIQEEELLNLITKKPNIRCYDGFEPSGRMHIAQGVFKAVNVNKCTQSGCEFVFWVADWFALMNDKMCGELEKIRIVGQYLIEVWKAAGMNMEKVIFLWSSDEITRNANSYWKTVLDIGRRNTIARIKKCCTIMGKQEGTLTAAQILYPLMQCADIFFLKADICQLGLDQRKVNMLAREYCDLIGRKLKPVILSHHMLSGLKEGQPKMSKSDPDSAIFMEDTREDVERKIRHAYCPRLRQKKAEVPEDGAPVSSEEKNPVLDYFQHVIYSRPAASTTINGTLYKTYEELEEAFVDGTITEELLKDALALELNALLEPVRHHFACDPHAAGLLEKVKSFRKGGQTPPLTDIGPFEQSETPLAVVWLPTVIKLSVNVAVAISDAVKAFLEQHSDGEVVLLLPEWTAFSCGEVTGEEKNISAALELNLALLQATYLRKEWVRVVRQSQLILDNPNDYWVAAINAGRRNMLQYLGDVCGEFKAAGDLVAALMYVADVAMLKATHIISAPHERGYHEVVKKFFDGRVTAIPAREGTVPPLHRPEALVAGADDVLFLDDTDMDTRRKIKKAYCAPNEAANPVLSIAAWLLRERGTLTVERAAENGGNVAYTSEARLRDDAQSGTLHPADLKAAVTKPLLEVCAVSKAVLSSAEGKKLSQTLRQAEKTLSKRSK
The experiment in a line: Trypanosoma cruzi tyrosyl tRNA synthetase (TcYRS) _High Tyrosine SOP. Further: in the data most compounds retested in dose-response had high values. In kind it is functional. The following applies: 30 µM.

Assay [8] addresses T4, Tyrosyl-tRNA synthetase, putative (Trypanosoma cruzi (strain CL Brener)). The experiment in a line: Trypanosoma cruzi tyrosyl tRNA synthetase (TcYRS) SOP. The following applies: 30 µM. In kind it is functional.
Assay [9] concerns the target Chromo domain-containing protein 1 (Saccharomyces cerevisiae (strain ATCC 204508 / S288c) (Baker's yeast)) (UniProt P32657). Briefly: ScCHD-1 Enzyme Inhibition Assay. Further: in the data most compounds retested in dose-response had high values. Format: functional. The following applies: 30 µM.

Structures are written as SMILES. For some of these results: Results with a measured potency or affinity are listed apart.

Sequence of Sialic acid-binding Ig-like lectin 9 (Homo sapiens) (Q9Y336 whole entry): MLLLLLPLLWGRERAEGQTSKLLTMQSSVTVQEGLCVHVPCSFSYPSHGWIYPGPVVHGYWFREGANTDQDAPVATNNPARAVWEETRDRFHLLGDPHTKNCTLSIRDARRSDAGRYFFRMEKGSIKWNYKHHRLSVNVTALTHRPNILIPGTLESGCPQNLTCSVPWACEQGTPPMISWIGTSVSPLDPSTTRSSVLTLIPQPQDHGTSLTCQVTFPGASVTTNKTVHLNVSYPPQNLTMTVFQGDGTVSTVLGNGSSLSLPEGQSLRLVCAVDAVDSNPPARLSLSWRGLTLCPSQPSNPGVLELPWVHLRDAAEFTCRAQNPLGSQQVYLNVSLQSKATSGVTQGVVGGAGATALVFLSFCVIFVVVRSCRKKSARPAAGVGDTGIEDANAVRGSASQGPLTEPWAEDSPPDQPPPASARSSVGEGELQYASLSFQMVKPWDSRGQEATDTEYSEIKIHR
Sequence of Protein translocase subunit SecA (Escherichia coli (strain K12)) (P10408 whole entry): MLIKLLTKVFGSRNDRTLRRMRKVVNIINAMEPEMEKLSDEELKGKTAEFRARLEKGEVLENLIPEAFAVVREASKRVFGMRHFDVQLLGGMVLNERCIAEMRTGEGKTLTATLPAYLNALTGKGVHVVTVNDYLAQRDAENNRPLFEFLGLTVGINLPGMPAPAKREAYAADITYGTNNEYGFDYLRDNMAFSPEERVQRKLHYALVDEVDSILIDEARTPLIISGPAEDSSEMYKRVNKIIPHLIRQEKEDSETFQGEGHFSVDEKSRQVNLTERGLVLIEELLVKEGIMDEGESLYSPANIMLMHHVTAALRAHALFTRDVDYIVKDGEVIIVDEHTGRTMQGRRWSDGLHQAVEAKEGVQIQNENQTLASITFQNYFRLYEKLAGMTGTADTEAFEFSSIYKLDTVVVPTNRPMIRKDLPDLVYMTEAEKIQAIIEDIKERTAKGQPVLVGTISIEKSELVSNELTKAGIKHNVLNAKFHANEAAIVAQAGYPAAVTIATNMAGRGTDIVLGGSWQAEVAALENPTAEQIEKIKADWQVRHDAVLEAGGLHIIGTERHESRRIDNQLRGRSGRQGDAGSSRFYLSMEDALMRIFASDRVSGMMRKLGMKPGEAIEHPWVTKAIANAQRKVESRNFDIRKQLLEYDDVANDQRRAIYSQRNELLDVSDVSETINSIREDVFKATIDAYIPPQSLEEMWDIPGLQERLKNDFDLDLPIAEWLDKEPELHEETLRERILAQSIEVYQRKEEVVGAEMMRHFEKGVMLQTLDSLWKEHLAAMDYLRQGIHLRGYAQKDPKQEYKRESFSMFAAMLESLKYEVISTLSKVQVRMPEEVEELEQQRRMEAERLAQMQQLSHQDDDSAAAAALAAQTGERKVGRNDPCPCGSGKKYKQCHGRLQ
Sequence of Chromo domain-containing protein 1 (Saccharomyces cerevisiae (strain ATCC 204508 / S288c) (Baker's yeast)) (P32657 whole entry, the tested form may be a part): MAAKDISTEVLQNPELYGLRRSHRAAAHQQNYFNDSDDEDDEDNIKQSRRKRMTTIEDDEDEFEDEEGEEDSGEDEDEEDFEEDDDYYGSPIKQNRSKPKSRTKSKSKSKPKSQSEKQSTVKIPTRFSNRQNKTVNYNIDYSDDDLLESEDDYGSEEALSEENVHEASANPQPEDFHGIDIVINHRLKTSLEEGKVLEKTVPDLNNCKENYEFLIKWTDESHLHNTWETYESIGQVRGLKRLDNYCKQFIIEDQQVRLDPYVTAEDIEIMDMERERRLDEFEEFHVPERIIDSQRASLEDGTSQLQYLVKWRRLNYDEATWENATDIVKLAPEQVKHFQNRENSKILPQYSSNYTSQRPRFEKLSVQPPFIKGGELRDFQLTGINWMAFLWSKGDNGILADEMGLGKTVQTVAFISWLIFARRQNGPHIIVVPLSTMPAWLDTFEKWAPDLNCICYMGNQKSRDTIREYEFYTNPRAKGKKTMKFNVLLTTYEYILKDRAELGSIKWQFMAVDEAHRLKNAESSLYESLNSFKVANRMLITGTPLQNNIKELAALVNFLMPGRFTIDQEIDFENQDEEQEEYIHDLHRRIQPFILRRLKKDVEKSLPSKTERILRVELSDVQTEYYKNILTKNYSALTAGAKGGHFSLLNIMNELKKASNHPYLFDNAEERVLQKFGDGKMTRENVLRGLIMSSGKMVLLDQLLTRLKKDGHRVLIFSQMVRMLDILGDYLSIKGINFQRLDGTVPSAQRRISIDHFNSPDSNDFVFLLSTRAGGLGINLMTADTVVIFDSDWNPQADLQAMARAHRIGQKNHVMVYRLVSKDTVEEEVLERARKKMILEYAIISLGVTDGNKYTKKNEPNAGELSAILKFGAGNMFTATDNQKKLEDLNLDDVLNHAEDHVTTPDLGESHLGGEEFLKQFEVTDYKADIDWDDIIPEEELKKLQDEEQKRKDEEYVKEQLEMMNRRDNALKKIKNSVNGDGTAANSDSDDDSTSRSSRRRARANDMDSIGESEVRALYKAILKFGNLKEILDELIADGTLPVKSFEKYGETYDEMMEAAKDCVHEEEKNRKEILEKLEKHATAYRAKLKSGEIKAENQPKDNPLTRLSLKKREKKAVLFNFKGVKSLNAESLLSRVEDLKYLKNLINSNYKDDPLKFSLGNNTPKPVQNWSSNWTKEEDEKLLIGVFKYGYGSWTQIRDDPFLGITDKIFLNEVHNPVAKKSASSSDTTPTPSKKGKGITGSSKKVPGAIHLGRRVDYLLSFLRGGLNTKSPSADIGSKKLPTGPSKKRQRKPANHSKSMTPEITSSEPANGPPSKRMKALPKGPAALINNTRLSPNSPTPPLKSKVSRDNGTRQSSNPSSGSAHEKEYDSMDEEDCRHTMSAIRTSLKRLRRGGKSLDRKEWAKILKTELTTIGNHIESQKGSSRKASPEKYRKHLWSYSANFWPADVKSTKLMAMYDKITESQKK

With `Cc1nccc(-c2cccc(NCC(=O)N3CCc4sccc4C3)c2)n1`, the Percent Effect in assay [1] is -1.56%; in [2], 2.63%; in assay [3] it was 49.8%; in assay [4] it was -3.82%; with Trypanosoma cruzi, 4.76%; in assay [5], -1.8%. The Percent Effect in assay [6] was 6.68%; in the assay filed under Homo sapiens it was -23.6%; in assay [7], 11.3%; in [8] it was 30.9%; in assay [9], -8.23%.
With `CC(C)C(C(=O)N1CCCN(Cc2cnn(C)c2)CC1)n1cncn1` (stereo not drawn), the Percent Effect is -1.34% in assay [1]; 0% in assay [2]; 2.52% in [3]; 2.77% in assay [4]; -5.8% in the assay on Trypanosoma cruzi; 2.76% in assay [5]. The Percent Effect in assay [6] is 7.82%; in the assay listed under Homo sapiens, -12.4%; in assay [7], 1.07%; in assay [8] it was -1.24%; in [9], 2.06%.
For `COCCNC(=O)c1ccc(C)c(-n2cccc2)c1`, the Percent Effect in assay [1] is 2.25%; in [2], 13.2%; in assay [3], 4.41%; in assay [4], -4.12%; in the assay on Trypanosoma cruzi it was -3.8%; in assay [5], -2.37%. The Percent Effect in [6] was 14.3%; in the assay listed under Homo sapiens it was -4.52%; in assay [7], 7.45%; in assay [8], 7.79%; in assay [9] it was -3.58%.
Turning to `CCc1nc(C2CCCN2Cc2nc3ccccc3o2)no1` (stereo not drawn), the Percent Effect in assay [1] is -0.183%; in [2], 2.6%; in [3] it was 6.37%; in assay [4], 9.09%; in the assay on Trypanosoma cruzi it was 1.67%; in [5], 2.74%. The Percent Effect in [6] is 2.67%; in the assay listed under Homo sapiens, -1.25%; in [7], -2.86%; in assay [8], 0%; in assay [9] it was 2.53%.
Turning to `CCN(CC)c1ccc(NS(=O)(=O)c2cncc(F)c2)cn1`, the Percent Effect in assay [1] was 1.55%; in assay [2] it was 13.7%; in assay [3], 2.14%; in assay [4] it was 7.06%; in the assay on Trypanosoma cruzi it was 3.57%; in assay [5], -5.99%. Further, the Percent Effect in assay [6] is 4.71%; in the assay filed under Homo sapiens, -23.6%; in assay [7], 6.25%; in assay [8], 11.1%; in assay [9], -6.32%.
In the case of `COCc1nc2cc(NCc3ccncc3)ccc2o1`, the Percent Effect in assay [1] was 6.12%; in assay [2], 54%; in [3], -108%; in [4], -0.763%; in the assay on Trypanosoma cruzi, -1.76%; in [5], 9.58%. The Percent Effect in assay [6] was 13.4%; in the assay filed under Homo sapiens, -8.66%; in assay [7] it was 4.95%; in assay [8] it was -1.22%; in assay [9] it was 2.52%.
On to `COCCNC(=O)[C@H]1CN(c2nnc(C)s2)C[C@H]2OCC[C@@H]12`, for which the Percent Effect in assay [1] was -2.67%; in [2] it was 0%; in assay [3], 13.1%; in assay [4] it was 0.154%; with Trypanosoma cruzi it was -0.394%; in assay [5], -0.233%. For the same compound, the Percent Effect in assay [6] came to 3.79%; in the assay filed under Homo sapiens it was 6.49%; in assay [7], 1.06%; in assay [8], 1.28%; in [9], 2.36%.
For `COCCN(CCc1ccccc1)Cc1nc2c(cnn2C)c(=O)[nH]1`, the Percent Effect in assay [1] is -1.78%; in [2], 13.5%; in assay [3] it was 1.09%; in [4], 15.2%; in the assay with Trypanosoma cruzi, 1.04%; in assay [5] it was -2.81%. Moreover, the Percent Effect in assay [6] was -0.36%; in the assay listed under Homo sapiens, -11.6%; in assay [7] it was 7.39%; in assay [8], 18.5%; in [9] it was -9.44%.
